The entries come from a sample that favours hits as a whole.
mHTT CaM bind: mHTT-calmodulin interaction abrogation; 190,000 tested, 3.6% active; inhibition, % at 15 µM; P42858; AlphaScreen His-mHTT/GST-CaM binding, luminescence;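 further: 0% = both proteins with DMSO and 100% = one protein alone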
Target sequence (P42858 whole entry, looked up, stated change not applied): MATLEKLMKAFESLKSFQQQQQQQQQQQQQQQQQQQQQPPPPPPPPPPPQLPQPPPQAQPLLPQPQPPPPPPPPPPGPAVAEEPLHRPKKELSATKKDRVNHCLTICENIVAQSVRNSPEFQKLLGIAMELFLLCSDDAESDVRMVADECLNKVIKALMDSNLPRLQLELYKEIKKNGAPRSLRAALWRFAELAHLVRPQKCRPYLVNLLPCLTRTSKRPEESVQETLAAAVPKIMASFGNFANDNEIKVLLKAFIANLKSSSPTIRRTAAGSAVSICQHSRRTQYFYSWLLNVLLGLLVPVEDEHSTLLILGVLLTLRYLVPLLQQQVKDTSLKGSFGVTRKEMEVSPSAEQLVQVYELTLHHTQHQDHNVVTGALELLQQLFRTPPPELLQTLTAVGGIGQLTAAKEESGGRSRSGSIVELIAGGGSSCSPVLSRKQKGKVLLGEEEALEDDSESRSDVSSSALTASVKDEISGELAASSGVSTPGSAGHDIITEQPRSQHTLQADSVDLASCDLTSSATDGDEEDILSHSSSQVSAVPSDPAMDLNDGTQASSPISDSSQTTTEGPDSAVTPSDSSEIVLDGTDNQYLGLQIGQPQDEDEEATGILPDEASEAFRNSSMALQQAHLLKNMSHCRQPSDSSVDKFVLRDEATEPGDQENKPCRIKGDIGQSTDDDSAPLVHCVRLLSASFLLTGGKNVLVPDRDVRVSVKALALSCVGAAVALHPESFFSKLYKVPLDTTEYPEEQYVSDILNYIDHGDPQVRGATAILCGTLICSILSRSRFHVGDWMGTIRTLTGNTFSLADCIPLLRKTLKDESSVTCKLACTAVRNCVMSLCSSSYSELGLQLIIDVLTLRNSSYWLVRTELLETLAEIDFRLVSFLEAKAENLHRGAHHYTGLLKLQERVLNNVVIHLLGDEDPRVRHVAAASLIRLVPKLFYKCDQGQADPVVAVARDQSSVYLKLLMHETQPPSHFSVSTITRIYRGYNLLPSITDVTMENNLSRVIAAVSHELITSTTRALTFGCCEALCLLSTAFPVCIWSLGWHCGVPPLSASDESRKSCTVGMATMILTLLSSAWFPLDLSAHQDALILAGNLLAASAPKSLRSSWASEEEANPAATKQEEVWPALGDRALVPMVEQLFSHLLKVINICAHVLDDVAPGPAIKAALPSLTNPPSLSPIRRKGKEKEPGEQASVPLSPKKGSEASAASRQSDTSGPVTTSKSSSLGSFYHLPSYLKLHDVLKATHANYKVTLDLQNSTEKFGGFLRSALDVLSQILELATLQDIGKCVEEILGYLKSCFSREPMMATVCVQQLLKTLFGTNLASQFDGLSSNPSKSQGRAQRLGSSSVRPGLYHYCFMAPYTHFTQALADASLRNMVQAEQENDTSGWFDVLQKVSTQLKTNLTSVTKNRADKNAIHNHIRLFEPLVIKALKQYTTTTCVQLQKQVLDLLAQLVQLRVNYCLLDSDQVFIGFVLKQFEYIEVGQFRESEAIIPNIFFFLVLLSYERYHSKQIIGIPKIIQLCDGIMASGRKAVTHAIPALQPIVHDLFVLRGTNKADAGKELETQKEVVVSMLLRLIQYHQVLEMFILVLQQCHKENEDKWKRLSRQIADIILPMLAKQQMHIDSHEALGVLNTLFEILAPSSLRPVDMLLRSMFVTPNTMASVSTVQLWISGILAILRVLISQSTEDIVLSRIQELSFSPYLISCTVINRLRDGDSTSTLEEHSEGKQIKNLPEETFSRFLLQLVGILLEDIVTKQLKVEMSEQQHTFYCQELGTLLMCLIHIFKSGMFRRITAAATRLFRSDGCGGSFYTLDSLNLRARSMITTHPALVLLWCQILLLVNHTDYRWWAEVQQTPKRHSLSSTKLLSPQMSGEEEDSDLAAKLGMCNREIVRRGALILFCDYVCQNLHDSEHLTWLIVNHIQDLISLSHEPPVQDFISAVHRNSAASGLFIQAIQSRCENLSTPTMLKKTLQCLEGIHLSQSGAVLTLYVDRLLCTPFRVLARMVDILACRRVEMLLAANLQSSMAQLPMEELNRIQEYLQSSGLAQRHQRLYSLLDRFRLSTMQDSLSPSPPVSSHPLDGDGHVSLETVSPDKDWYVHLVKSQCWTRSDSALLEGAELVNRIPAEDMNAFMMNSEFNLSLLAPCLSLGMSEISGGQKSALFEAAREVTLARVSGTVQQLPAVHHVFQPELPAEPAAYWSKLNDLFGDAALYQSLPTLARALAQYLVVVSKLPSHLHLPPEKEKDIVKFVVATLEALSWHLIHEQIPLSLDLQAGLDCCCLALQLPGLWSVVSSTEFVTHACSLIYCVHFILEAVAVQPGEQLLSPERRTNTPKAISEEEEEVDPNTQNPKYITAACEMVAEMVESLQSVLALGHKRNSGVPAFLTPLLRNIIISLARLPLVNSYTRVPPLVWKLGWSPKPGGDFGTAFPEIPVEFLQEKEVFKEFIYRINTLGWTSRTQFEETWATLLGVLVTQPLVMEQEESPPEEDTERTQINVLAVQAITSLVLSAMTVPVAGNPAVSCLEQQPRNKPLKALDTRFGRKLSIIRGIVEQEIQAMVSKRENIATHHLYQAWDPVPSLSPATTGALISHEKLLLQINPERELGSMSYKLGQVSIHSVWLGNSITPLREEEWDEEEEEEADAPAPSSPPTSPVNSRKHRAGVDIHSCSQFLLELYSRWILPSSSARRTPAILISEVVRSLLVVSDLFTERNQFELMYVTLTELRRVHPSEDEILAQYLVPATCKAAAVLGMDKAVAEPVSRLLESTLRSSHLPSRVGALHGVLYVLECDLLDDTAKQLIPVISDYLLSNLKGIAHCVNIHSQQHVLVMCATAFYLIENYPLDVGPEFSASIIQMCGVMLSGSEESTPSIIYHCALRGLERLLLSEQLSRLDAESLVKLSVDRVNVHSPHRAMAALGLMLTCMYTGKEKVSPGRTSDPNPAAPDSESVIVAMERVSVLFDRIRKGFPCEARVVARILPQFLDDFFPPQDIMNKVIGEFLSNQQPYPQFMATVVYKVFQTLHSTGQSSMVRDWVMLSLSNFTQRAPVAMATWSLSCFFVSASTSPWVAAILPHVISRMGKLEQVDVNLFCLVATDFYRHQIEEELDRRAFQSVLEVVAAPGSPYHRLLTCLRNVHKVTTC
Pf apPOL block: Pf-apPOL DNA polymerase inhibition; Recombinant Pf-apPOL, molecular beacon fluorescence, 1.5 h; inhibition, % at 10 µM; 210,000 tested, 0.25% active; AID 1794808
* marks the source's active call; other numbers are inactive results; i = inactive; . = no result given; + = active, no number. No stated cut-off is given here; in the data, active means inhibition above about 50%; inactive means the rest.

SMILES | mHTT CaM bind | Pf apPOL block
CCOc1ccc2c(c1)sc(=NC(=O)c1ccc([N+](=O)[O-])cc1)n2C | -2 | -2
Nc1ccc(C(=O)Nc2ccc(-c3nc4ccc(NC(=O)c5ccc(N)cc5)cc4[nH]3)cc2)cc1 | 52* | -27
Cc1ccc(NCCNC(=O)c2c[nH]c3ccccc23)nn1 | -11 | -14
COc1ccc(-c2nc3cccnc3n2C2CCN(C(=O)Nc3cccc(OC)c3)C2)cc1 (stereo not given) | 46 | -8
O=C(C1CCCC1)N1CCN(c2nc(CN3CCCCCC3)cs2)CC1 | 16 | 4
CC(=O)c1cccc(Nc2nc(-c3ccccn3)cs2)c1 | 86* | -11
Cc1nnc2ccc(NC(=O)Nc3ccc(F)cc3)cn12 | -3 | 6
COc1ccc2oc(-c3ccc(NC(=O)c4cccc(C)c4)cc3)nc2c1 | 26 | -2
COc1ccc(N2CCN(Cc3cnoc3-c3ccccc3)CC2)cc1 | 57* | -10
O=C(Nc1nnc(SCc2ccccc2F)s1)NC1CC1 | -6 | -3
COc1ccc(C(=O)N2CCCC2c2ccccc2Cl)cc1OC (stereo not given) | 3 | 6
Cc1c(Cl)cccc1NC(=O)CCN1CCN(C/C=C/c2ccccc2)CC1 | 50* | -6
Cc1nc(NCCNC(=O)C(C)Oc2ccccc2)cc(N(C)C)n1 (stereo not given) | -3 | -11
COc1cc(C)c(S(=O)(=O)n2nnc3ccccc32)cc1C | -14 | 3
CC(C)C[C@@H](COCc1ccc(Cl)cc1)N1CCN(C(=O)c2ccc(C(F)(F)F)cc2)CCC1=O | 99* | -1
COc1ccc(CN2COc3cc(C)c(Cl)c(C)c3C2)cc1 | 2 | -2
O=C(Nc1ccc2nn(-c3cccc(Cl)c3)nc2c1)c1ccc([N+](=O)[O-])cc1[N+](=O)[O-] | 27 | -1
O=C1C(=C2C/C(=N/O)c3ccccc32)C(=O)c2ccccc21 | + | .
CCOC(=O)C1CCN(Cc2cc(=O)oc3cc(O)c(Cl)cc23)CC1 | -8 | -4
Cc1ccc(-c2ccc(/C=C/[N+](=O)[O-])o2)c(Br)c1 | 79* | 1
O=C(O)CCn1c2c(sc1=O)C1c3ccccc3OCC1CS2 (stereo not given) | 26 | 1
COc1ccccc1NC(=O)N1CC(C)Oc2ccc(C)cc21 (stereo not given) | -2 | -4
COc1ccc(C(=O)CC2(O)C(=O)Nc3ccccc32)cc1[N+](=O)[O-] (stereo not given) | -5 | -15
COc1cc(C)c(C)cc1S(=O)(=O)NCCc1csc(-c2ccc(F)cc2)n1 | 53* | -9
COc1ccc(C2=NN3C(C2)c2cccc(OC)c2OC3(C)C)cc1 (stereo not given) | 51* | -18
SMILES | mHTT CaM bind | Pf apPOL block
O=[N+]([O-])c1ccc(O)c(C2Oc3ccccc3C3CC(c4cccs4)=NN32)c1 (stereo not given) | 62* | 3
Cc1nc(-c2cnccn2)nc2c1CCC(=O)N2Cc1ccccn1 | 99* | -22
CCN(CC)CCCN1C(=O)C(O)=C(C(=O)c2ccc(C)o2)C1c1ccc([N+](=O)[O-])cc1 (stereo not given) | 1 | 12
CC(=O)N1CCC2(CC1)N=C(c1ccc(C)c(C)c1)CC(c1cc(Cl)ccc1O)N2 (stereo not given) | 63* | -2
O=[N+]([O-])c1ccc(S(=O)(=O)NCCOc2ccccc2)cc1 | 1 | -5
COc1ccc(Nc2nc(-c3sc(C)nc3C)cs2)cc1 | 52* | -4
O=C(Cc1ccc(Cl)cc1)Nc1ncc([N+](=O)[O-])s1 | 98* | -6
CCC(=O)Nc1ccc2nc(-c3ccc(C)cc3)cc(OC)c2c1 | 9 | 2
Nc1ccccc1N=Cc1cc(Br)cc(Cl)c1O | 66* | 2
COc1nc(-c2ccccc2)c2cc(Br)ccc2n1 | -8 | -3
COc1ccc(C=C2Oc3cc(C)cc(O)c3C2=O)cc1 | 38 | 4
CC(C)CN1CCn2cc(C(=O)N3CCN(c4ccccc4Cl)CC3)nc2C1 | 46 | -4
Cn1c(=O)[nH]c(=O)c2c1ncn2CCCNC1=NCCCCC1 | -8 | -6
O=C(Nc1nc(C(=O)N2CCN(c3ncccn3)CC2)co1)c1ccccc1 | -2 | 1
CCn1ccc(C(=O)N2CCCC2c2nc(-c3cccc(C(F)(F)F)c3)no2)n1 (stereo not given) | 88* | 7
Cc1cccc(NC(=O)Cc2nc(-c3ccccc3)n[nH]2)c1C | 5 | -2
CC(C)C(NC(=O)C1CCN(c2ccc(N3CCCCC3)nn2)CC1)c1cccs1 (stereo not given) | 1 | -8
O=C1CC2(CCN(C(=O)Cc3cccs3)CC2)Oc2ccccc21 | 2 | 7
COCCNC(=O)C1CCN(Cc2cc(OC)c(OC)c(OC)c2)CC1 | -4 | -6
O=C(NC1CC1)c1cccc(OCC2CCCN(C(=O)c3ccc(F)c(F)c3)C2)c1 (stereo not given) | 9 | -1
